Screening data as filed in PubChem BioAssay.
Only some compounds are listed: those with a hit (about 9.9% of all), similar ones and a draw of the others.
KB-3-1 cytotox: kills parental KB-3-1 adenocarcinoma cells | KB-3-1 viability, CellTiter-Glo ATP luminescence, 72 h | Potency, µM (top dose mostly 46.1 µM), actives largely listed as cytotoxic | 400,000 compounds, 1.4% hits | AID 1347075; further: nearly all actives have a fitted effect of over 60% in size
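Multi-concentration cytotoxicity screen in KB-3-1 cells grown in DMEM lacking phenol red with 10% FBS. After 72 h at 37 °C with compound, ATP-dependent luminescence was recorded.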
MCF10A rereplic: DNA re-replication induction in MCF 10a cells; Potency, µM (highest dose often 46.1 µM), actives largely listed as activators; 350,000 compounds, 2.9% hits; AID 624296; MCF 10A DNA re-replication, Hoechst nuclear intensity, 48 h; further: nearly all actives have a fitted effect of over 50% in size
SW480 rerep: DNA re-replication induction in SW480 cells; Potency, µM (highest dose often 46.1 µM), usual class: activators; SW480 DNA re-replication, Hoechst DNA content imaging, 48 h; 340,000 compounds, 1.8% hits; AID 624297; further: nearly all actives have a fitted effect of over 55% in size
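Quantitative HTS format with DMSO vehicle controls; 48 hr drug incubation at 37 C, then 40 min Hoechst staining and scanning imager measurement at 405 nm excitation.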
KB-V1 cytotox: kills drug-selected multidrug resistant KB-V1 cells | Potency, µM (series often up to 46.1 µM), hits mostly cytotoxic | KB-V1 MDR cells viability, CellTiter-Glo, 72 h | AID 1347076 | 400,000 compounds, 3.4% hits; further: nearly all actives have a fitted effect of over 60% in size
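Following 72 h at 37 degrees C with compound, KB-V1 cell viability was read by CellTiter-Glo luminescence, medium being phenol-red-free DMEM plus 10% FBS; concentration-response parameters came from normalized, curve-fitted qHTS data.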
IL1B secr inh: blocks inflammasome-driven IL-1 beta release; THP-1 LPS/ATP IL-1B secretion, AlphaLISA, 16 h; hits give low values; activity change, % at 57.5 µM; AID 743279; 360,000 compounds, 4.7% hits; in the data active means activity change below about -50%; inconclusive means mostly about -30% to -49%
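Secreted IL-1B measured by AlphaLISA bead assay after 16 h compound exposure of THP-1 cells; compounds (final up to 57.5 uM) added 1 h before LPS (250 ng/mL) and ATP (1.25 mM) stimulation; lower signal means less secretion.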
Of the large screens only hits and unclear results are named; the others gave an inactive call. Unless noted, the call rests on the fitted dose curve; in most records, active means well fitted curve in the direction sought with a large enough effect; inconclusive means small, poorly fitted or top-dose-only effect, or another doubt; inactive means no such curve, though single readings can be large; an effect the other way counts as inactive or inconclusive.

Cc1ccc(/C=C2\SC(=S)N(Cc3ccccc3)C2=O)o1	none
O=C(Nc1cccc(S(=O)(=O)N2CCOCC2)c1)c1ccccn1	none
CNCCCC1Sc2ccccc2Oc2ccccc21 (stereo not drawn)	KB-3-1 cytotox inconclusive, SW480 rerep inconclusive, KB-V1 cytotox inconclusive, IL1B secr inh -73.3
CN(C)CC[C@@H](c1ccc(Cl)cc1)c1ccccn1	IL1B secr inh -110
Cc1cccn2c(=O)c(C(=O)NCc3cccc(F)c3)cnc12	KB-V1 cytotox inconclusive (no result: MCF10A rereplic, SW480 rerep, IL1B secr inh)
CNCCCC1c2ccccc2C=Cc2ccccc21	MCF10A rereplic inconclusive, SW480 rerep inconclusive, KB-V1 cytotox inconclusive
Cc1ccc(OCc2cc(C(=O)NCC(C)(C)N3CCOCC3)no2)cc1C	MCF10A rereplic inconclusive, IL1B secr inh -70
CN(C)c1ccc(C=O)c(F)c1	none (no result: MCF10A rereplic, SW480 rerep, IL1B secr inh)
COC(=O)NNS(=O)(=O)c1ccc(C)cc1	SW480 rerep 26µM
COc1ccc(C(=O)Nc2ccc(C(=O)N3CCCC3)cc2)cc1[N+](=O)[O-]	IL1B secr inh inconclusive (no result: KB-3-1 cytotox, KB-V1 cytotox)
COc1ccc(/C=C/C(=O)Nc2ccccc2)cc1OC	IL1B secr inh inconclusive
CC1=NN(C(N)=S)C(=O)C1N=Nc1ccccc1 (stereo not drawn)	none
N#CC1=C(N)C(C#N)(C#N)C(c2ccc[nH]2)C2CCCC=C12 (stereo not drawn)	KB-V1 cytotox inconclusive
CCc1ccc2[nH]c(=O)c(CN(Cc3ccccc3)Cc3nnnn3Cc3ccccc3)cc2c1	none (no result: MCF10A rereplic, SW480 rerep, IL1B secr inh)
O=C(O)c1cccc2c1C(=O)c1ccc(-c3ccc(Cl)c(C(F)(F)F)c3)cc1S2(=O)=O	IL1B secr inh -77.7
CC(C)NC(=O)C1CCN(C(=O)c2cc3sccc3n2Cc2ccc(F)cc2)CC1	KB-3-1 cytotox 18µM, KB-V1 cytotox 6.5µM, IL1B secr inh -81
CCOC(=O)Nc1c(C(=O)OC)[nH]c2cc(OC)ccc12	KB-3-1 cytotox 20.6µM, SW480 rerep inconclusive, KB-V1 cytotox 23.1µM
Cc1ccc2cc(CN(Cc3ccco3)Cc3nnnn3Cc3ccco3)c(=O)[nH]c2c1	KB-V1 cytotox inconclusive (no result: MCF10A rereplic, SW480 rerep, IL1B secr inh)
Nc1c(C(=O)c2ccc(Cl)cc2)oc2ccccc12	MCF10A rereplic inconclusive
CCN(CC)S(=O)(=O)c1cc(C)ccc1SC	SW480 rerep 23.1µM
O=C(NCC(c1cccs1)N1CCOCC1)C1CCN(S(=O)(=O)c2c(Cl)cccc2Cl)CC1 (stereo not drawn)	KB-V1 cytotox inconclusive
CC(C)c1ccc(NC(=O)CSc2n[nH]c(=O)n2-c2cccnc2)cc1	none
N/C(=N\OC(=O)COc1ccccc1)c1ccccn1	SW480 rerep 18µM
CC(C(=O)NCc1ccco1)n1ccc2cc(S(=O)(=O)N3CCCCC3)ccc21 (stereo not drawn)	MCF10A rereplic inconclusive, SW480 rerep inconclusive
COc1ccc(-c2cc(C(=O)N(C)CC(=O)Nc3ccccc3Br)c3ccccc3n2)cc1OC	KB-V1 cytotox 9.2µM
COc1ccc(-c2nc(NC(=O)CSCCO)sc2C)cc1	none
O=C(CSc1ccccn1)N1CCNC1=O	none
CCOc1c(Cl)cc(C(=O)Nc2ccccc2-c2ccccc2)cc1Cl	KB-3-1 cytotox inconclusive, KB-V1 cytotox 20.6µM
Cc1ccc(Nc2nc(-c3cccnc3)cs2)cc1Cl	none
C[C@@H]1CN([C@H](C)CO)S(=O)(=O)c2ccc(Br)cc2O[C@@H]1CN(C)C(=O)Nc1ccc(C(F)(F)F)cc1	KB-3-1 cytotox inconclusive, KB-V1 cytotox inconclusive, IL1B secr inh -70 (no result: MCF10A rereplic, SW480 rerep)
CCOC(=O)Cn1nc(C)c(NC(=O)c2ccc(Cl)c([N+](=O)[O-])c2)c1C	IL1B secr inh -85
COc1ccc(CN2CCN(C(=O)c3ccc(S(=O)(=O)N4CCCCCC4)cc3)CC2)cc1	KB-3-1 cytotox 8.2µM, MCF10A rereplic inconclusive, KB-V1 cytotox 2.31µM, IL1B secr inh inconclusive
CC(NC(=O)Cn1ccsc1=N)C12CC3CC(CC(C3)C1)C2 (stereo not drawn)	SW480 rerep inconclusive, IL1B secr inh -59
CCOC(=O)N1CCC(N2CCCC(C(=O)c3ccc4cc(OC)ccc4c3)C2)CC1 (stereo not drawn)	SW480 rerep inconclusive, IL1B secr inh -162
O=C(NCCCN1CCOCC1)c1ccc2c(=O)n(Cc3cccc(Br)c3)c(=S)[nH]c2c1	SW480 rerep inconclusive, IL1B secr inh -64.7
CN(C)CCN=Cc1c(O)n(Cc2ccc3c(c2)OCO3)c(=O)c2ccccc12	IL1B secr inh -53
COc1ccc(NC(=O)C2(C)Cc3c(-c4ccc(N(C)C)cc4)ccnc3O2)cn1 (stereo not drawn)	KB-3-1 cytotox inconclusive, KB-V1 cytotox inconclusive (no result: MCF10A rereplic, SW480 rerep)
O=C(CSc1nc2ccccc2[nH]1)c1ccc2c(c1)OCO2	KB-V1 cytotox 18µM
CC1c2[nH]c3ccccc3c2CCN1C(=O)Nc1ccccc1 (stereo not drawn)	KB-3-1 cytotox inconclusive, SW480 rerep inconclusive, KB-V1 cytotox 8.2µM
COc1cccc(N2CCN(CC(=O)Nc3ccc(S(=O)(=O)N4CCCCCC4)cc3)CC2)c1	KB-V1 cytotox 21µM
CCOC(=O)c1cc(C(C)(C)C)oc1CNC(=O)c1c(C)oc2c1CCCC2	MCF10A rereplic 21µM
COc1ccc(-c2cn3cc(C)ccc3n2)cc1OC	KB-V1 cytotox 6.5µM
Cc1cccnc1CN1CCN(C(=O)c2cc(COc3ccc4ncccc4c3)on2)CC1	KB-3-1 cytotox inconclusive, MCF10A rereplic inconclusive, KB-V1 cytotox 6.51µM
Cc1c([N+](=O)[O-])cc(C(=O)Nc2ccc(Cc3ccncc3)cc2)cc1[N+](=O)[O-]	IL1B secr inh inconclusive
O=S(=O)(c1ccc(Cl)c(F)c1)N1CCC(c2nc(-c3ccncc3)no2)CC1	KB-V1 cytotox 21µM
COc1ccc(OC)c(S(=O)(=O)Nc2cccc3ccc(O)cc23)c1	none
CCCC(=O)N1CCN(c2ccc(NC(=O)c3ccc([N+](=O)[O-])o3)cc2)CC1	MCF10A rereplic inconclusive, KB-V1 cytotox inconclusive, IL1B secr inh -109
COc1ccc(C(CC(=O)c2ccc(C)cc2)Nc2ccc([N+](=O)[O-])cc2)cc1 (stereo not drawn)	KB-3-1 cytotox inconclusive, MCF10A rereplic inconclusive, KB-V1 cytotox inconclusive, IL1B secr inh inconclusive
COc1cc(OC)cc(C(=O)NC(C)c2ccc(Br)cc2)c1 (stereo not drawn)	none
